Results as given in PubChem BioAssay (NCI).
This is part of a sample that, as a whole, favours compounds with a hit. Of some 79,000 tested, about 15% had one in any assay. Unmarked numbers belong to inactive results. Rule as the data show it: active = growth inhibition above about 70%; inactive = the rest.

assay: NCI Yeast Anticancer Drug Screen. Data for the rad50 strain (AID 155);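 also: 0% = growth of vehicle-only cultures of the same strain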; conditions: S. cerevisiae rad50 strain growth inhibition; at 50.0 µM; stronger effect = higher value
Experimental: Growth inhibition of yeast strains with defined genetic alterations is measured as a screen for potential anti-cancer activity. Selected strains with alterations in DNA damage repair or cell cycle control were exposed to compounds and growth inhibition was measured relative to vehicle treated controls. The strain used in this assay is rad50

Row | SMILES | growth inhibition
1 | N#CC1(C#N)C2CCCCC23OC(=N)C1(C#N)C(c1ccccc1)O3 (stereo not given) | 9.3%
2 | O=C(Cc1nc2ccc(C(=O)c3ccccc3)cc2[nH]c1=O)C(=O)Nc1ccccc1[N+](=O)[O-] | 2.75%
3 | Fc1ccc(Nc2nc(Cl)c3[nH]cnc3n2)cc1Cl | 11.5%
4 | Cc1cc2nn(C3CCCO3)nc2cc1C (stereo not given) | -10.6%
5 | CC(=O)C1=C(C)N2C(=NC3=C(CCc4ccccc43)C2c2ccc(Cl)cc2)S1 (stereo not given) | 25.9%
6 | OCc1ccccn1 | -10.7%
7 | CCCCCCCCOC(=O)C(=O)C(C#N)c1ccccc1 (stereo not given) | 6.95%
8 | CC(=O)C1=C(C)N2C(=NC3=C(CCc4ccccc43)C2c2cccc(Br)c2)S1 (stereo not given) | 12.4%
9 | O=C1NC(N/N=C\C(O)C(O)C(O)C(O)CO)=N/C1=C\c1ccc(Cl)cc1 (stereo not given) | 23.6%
10 | Cc1cc(N(CCC#N)CCC#N)ccc1/C=N/NC(=O)c1cc(Cl)ccc1O | -1.8%
11 | Fc1ccc(P(c2ccc(F)cc2)c2ccc(F)cc2)cc1 | 41.4%
12 | CCOc1cc2c(cc1O)C=C[C@@H]1[C@@H]2CC[C@]2(C)[C@@H](O)CC[C@@H]12 | 33.8%
13 | Cc1ccc(N2C(=O)CC(Sc3ccccc3N)C2=O)cc1Cl (stereo not given) | -15.5%
14 | O=C1c2ccccc2C(=O)N1/N=C/c1ccc2c(c1)OCO2 | 22.5%
15 | Cn1/c(=N\N=C\C(=O)O)sc2ccccc21 | -6.1%
16 | COc1cc2oc3c(c(=O)c2c(O)c1/C=C/C(C)C)CCC(C)(C)Oc1cc(O)ccc1-3 | 22.6%
17 | CCCCCCC(C/C=C\CCCCCCCC(=O)OC)OC(C)=O (stereo not given) | -10.2%
18 | Clc1cccc(Cl)c1Br | 7.45%
19 | C1CCCCNCCC1 | -22.8%
20 | COc1ccc2nc(N/N=C/c3ccc(C)s3)cc(C)c2c1 | 22.3%

Row | SMILES | growth inhibition
21 | C=CC(COC(=O)C(C)(C)OC(C)=O)c1ccc(OC(=O)C(C)C)c(OC)c1 (stereo not given) | -12.3%
22 | CC1=CC(=O)c2ccc(C)cc2C1=O | -8.9%
23 | S=C1SCN(Cc2ccccc2)CN1Cc1ccccc1 | -10.1%
24 | C[Si]1(C)N[Si](C)(C)N[Si](C)(C)N1 | 13.2%
25 | CC(=O)CC(=O)N1CCN(C(=O)CC(C)=O)CC1 | -16.9%
26 | CC1=NN(c2ccccc2)C(=O)C1C(=O)c1ccccc1 (stereo not given) | 22.2%
27 | N#CCC(=O)OCCCCOC(=O)CC#N | -8.3%
28 | CN(c1ccccc1Cl)S(C)(=O)=O | -4.2%
29 | CCOC(=O)c1c(N)sc2c1CCN(Cc1ccccc1)C2 | 39.4%
30 | C(=N\N=C\c1c[nH]c2ccccc12)/c1c[nH]c2ccccc12 | -21.6%
31 | CCO/C=N\C1=C(C#N)SC2=N/C(=C\c3ccc(OC)cc3)C(=O)N21 | -7.4%
32 | Cc1ccc(-c2nc3cc(Cl)ccc3c(=O)o2)cc1 | 14.6%
33 | CN1C2CCC1CC(OC(=O)C(O)c1ccccc1)C2 (stereo not given) | 9.3%
34 | C/C=C1\NC(=O)[C@H]2CSSCCC=C[C@H](CC(=O)N[C@H](C(C)C)C(=O)N2)OC(=O)[C@H](C(C)C)NC1=O | 26.1%
35 | O=c1c(=O)n(CCO)n(CCO)c(=O)n1CCO | -29.7%
36 | CCCCCCCCCCCCC/C=C/[C@H]1[C@@H](C(=O)OC)N1S(=O)c1ccc(C)cc1 (stereo not given in full) | -15.1%
37 | CC1CCN(c2ccc([N+](=O)[O-])cc2[N+](=O)[O-])CC1 | 42.2%
38 | Cc1ccc(N2CSC(=S)N(c3ccc(C)cc3)C2)cc1 | -10.4%
39 | N#CC1(C#N)N[C@@H](c2ccsc2)[C@H]2C(=O)N(c3ccccc3)C(=O)[C@H]21 | 5.6%
40 | O=C(N/N=C/c1ccc2c(c1)CCC2)c1cccc([N+](=O)[O-])c1 | -17.9%
